Data as given in PubChem BioAssay AID722 (NMMLSC, 2007).
Screen size: about 1,300 compounds; about 40 (3%) were called active. Rule as the data show it: active = inhibition above about 30%; inactive = the rest. What follows is part of a selection rich in actives, with near analogues and random picks from the rest.

The compounds below were run against fMet-Leu-Phe receptor (Homo sapiens) (UniProt P21462) (assay: FPR1 fluorescent ligand binding inhibitors, primary screen, cell-based, flow cytometry, SAR analysis (AID 722)). Conditions: FPR-expressing cells, hits give high values, concentration not given here.
fMet-Leu-Phe receptor (Homo sapiens), sequence (P21462 whole entry, looked up): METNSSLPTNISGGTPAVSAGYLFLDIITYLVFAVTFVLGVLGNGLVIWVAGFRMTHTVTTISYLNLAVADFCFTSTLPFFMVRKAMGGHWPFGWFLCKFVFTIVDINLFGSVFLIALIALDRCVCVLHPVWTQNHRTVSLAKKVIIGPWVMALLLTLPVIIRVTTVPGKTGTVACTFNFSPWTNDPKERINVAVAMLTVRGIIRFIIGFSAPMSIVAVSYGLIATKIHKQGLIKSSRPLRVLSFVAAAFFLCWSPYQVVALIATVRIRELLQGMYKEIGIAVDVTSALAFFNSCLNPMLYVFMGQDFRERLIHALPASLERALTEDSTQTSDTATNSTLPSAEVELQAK

Row | SMILES | inhibition
1 | Fc1cccc(-c2nn(CN3CCCCC3)c(=S)n2-c2ccccc2)c1 | 4.7% (inactive)
2 | Cc1onc(-c2c(Cl)cccc2Cl)c1C(=O)N1CCC(C)CC1 | 5.9% (inactive)
3 | COc1ccc(Cl)cc1N1C(=O)CSC1c1ccccc1F (stereo not drawn) | 4.1% (inactive)
4 | COc1ccc(/C(O)=C2/C(=O)C(=O)N(CCCn3ccnc3)C2c2ccc(O)c(OC)c2)cc1 (stereo not drawn) | -11% (inactive)
5 | Cc1ccc(/C(O)=C2\C(=O)C(=O)NC2c2ccc(F)cc2)cc1 (stereo not drawn) | 10% (inactive)
6 | COc1ccccc1CN1C(=O)c2nccnc2C1=O | 1.8% (inactive)
7 | CCOC(=O)c1sc(N2C(=O)C(=O)/C(=C(/O)c3ccccc3)C2c2ccc(C(C)C)cc2)nc1C (stereo not drawn) | 7.9% (inactive)
8 | CCc1ccc(C2/C(=C(/O)c3ccc(OC)cc3)C(=O)C(=O)N2CCc2c[nH]c3ccccc23)cc1 (stereo not drawn) | 3% (inactive)
9 | O=C(C1=C(O)C(=O)N(CCCn2ccnc2)C1c1cccnc1)c1cccs1 (stereo not drawn) | 3.5% (inactive)
10 | COc1ccccc1C1CC(c2ccccc2)=NN1C(=O)c1ccccc1 (stereo not drawn) | 0% (inactive)
11 | COc1ccc(C2SCC(=O)N2c2ccc(Br)cc2)cc1 (stereo not drawn) | 1.9% (inactive)
12 | O=C(O)CCCN1C(=O)C(=O)/C(=C(/O)c2ccccc2)C1c1ccc(F)cc1 (stereo not drawn) | 5.5% (inactive)
13 | COC(=O)c1sc(N2C(=O)C(O)=C(C(=O)c3cc4ccccc4o3)C2c2ccc(OC)cc2)nc1C (stereo not drawn) | 3.6% (inactive)
14 | COc1cccc(C2C(C(=O)c3cc4ccccc4o3)=C(O)C(=O)N2CCCN(C)C)c1 (stereo not drawn) | -4.2% (inactive)
15 | Cc1[nH]n2c(=O)cc(Cc3ccccc3)nc2c1-c1ccccc1 | 6.8% (inactive)
16 | N#Cc1c(N/C(=C\C(=O)c2ccccc2)C(=O)O)sc2c1CCC2 | 53% (active)
17 | O=C1CSC(c2ccc(Br)cc2)N1c1cccc(Cl)c1 (stereo not drawn) | 2.7% (inactive)
18 | O=C(C1=C(O)C(=O)N(CCCn2ccnc2)C1c1cccnc1)c1ccco1 (stereo not drawn) | 33.2% (active)
19 | CCOC(=O)c1cc2ccccc2n1CC(=O)c1ccccc1 | -0.2% (inactive)
20 | O=C1CSC(c2ccc(F)cc2)N1c1ccccc1F (stereo not drawn) | -3% (inactive)

Row | SMILES | inhibition
21 | COc1ccc(C2/C(=C(\O)c3ccccc3)C(=O)C(=O)N2c2ccc(C)c(Cl)c2)c(OC)c1 (stereo not drawn) | -4.3% (inactive)
22 | O=C(O)CCc1oc2cc(O)ccc2c(=O)c1-c1nc2ccccc2[nH]1 | 11.1% (inactive)
23 | O=c1c2cccnc2n(Cc2ccccc2F)c(=O)n1Cc1ccccc1 | -7.5% (inactive)
24 | O=C(O)COc1ccc(N2C(=O)C(=O)/C(=C(\O)c3ccccc3)C2c2cccc(F)c2)cc1 (stereo not drawn) | -6.1% (inactive)
25 | COc1ccc(NC(=O)C(NC(=O)Cc2cccs2)c2ccccc2)cc1 (stereo not drawn) | -2.6% (inactive)
26 | CCOC(=O)c1c(NC(=O)Cc2ccccc2)sc2c1CCCCC2 | -0.4% (inactive)
27 | COc1ccc(/C(O)=C2\C(=O)C(=O)N(CCN3CCOCC3)C2c2ccc(Br)cc2)cc1 (stereo not drawn) | 2.9% (inactive)
28 | CCCN(C(=O)c1cccc(NC(=O)[C@H]2[C@@H]3C[C@@H]4[C@H]2C(=O)O[C@@H]4C3)c1)c1ccccc1F | -2.9% (inactive)
29 | CCc1ccc(CN(Cc2ccco2)C(=O)c2ccccc2)cc1 | 2.2% (inactive)
30 | COC(=O)c1ccc(C2C(C(C)=O)=C(O)C(=O)N2c2ccc(OCC(=O)O)cc2)cc1 (stereo not drawn) | 2.2% (inactive)
31 | CCOc1ccccc1C(=O)N(Cc1cccs1)c1ccc(C)cc1 | 5.8% (inactive)
32 | COc1cccc(C2/C(=C(\O)c3ccc(F)cc3)C(=O)C(=O)N2Cc2cccnc2)c1 (stereo not drawn) | 1% (inactive)
33 | COc1cc(C2C(C(=O)c3cc4ccccc4o3)=C(O)C(=O)N2CCN(C)C)ccc1O (stereo not drawn) | 88.7% (active)
34 | COc1ccc(Cn2c(=S)[nH]c3cc4ccccc4cc3c2=O)cc1 | -2.8% (inactive)
35 | O=C1C(=O)N(Cc2cccnc2)C(c2ccc(Br)cc2)/C1=C(\O)c1ccccc1 (stereo not drawn) | -0.7% (inactive)
36 | COc1ccc(C2/C(=C(\O)c3ccccc3)C(=O)C(=O)N2c2cccc(Cl)c2)c(OC)c1 (stereo not drawn) | 47.6% (active)
37 | CCOC(=O)c1c(NC(=O)c2cc3ccccc3o2)sc2c1CCC(C)C2 (stereo not drawn) | -1.7% (inactive)
38 | O=C1CC(c2cccc(Cl)c2)C2=C(CC(c3cccs3)CC2=O)N1 (stereo not drawn) | 10.4% (inactive)
39 | Cc1cccc(N2C(=O)C(=O)/C(=C(/O)c3ccccc3)C2c2cccc(F)c2)c1 (stereo not drawn) | 4.1% (inactive)
40 | COc1ccccc1-c1c(C(F)(F)F)oc2cc(OC(=O)c3ccccc3C)ccc2c1=O | 2.7% (inactive)

Row | SMILES | inhibition
41 | Cc1ccc(C)c(Cn2c(=O)cc(C)c3c(C)nn(-c4cccc(F)c4)c32)c1 | -2.2% (inactive)
42 | COc1ccc(C2/C(=C(\O)c3ccccc3)C(=O)C(=O)N2CCN2CCOCC2)c(OC)c1 (stereo not drawn) | 17% (inactive)
43 | O=C(C1=C(O)C(=O)N(CCCN2CCOCC2)C1c1ccco1)c1ccco1 (stereo not drawn) | -4.4% (inactive)
44 | COCCCN1C(=O)C(=O)/C(=C(/O)c2ccc(C)cc2)C1c1cc(OC)ccc1OC (stereo not drawn) | 0.2% (inactive)
45 | C=CCC(CC=C)(NC(=O)c1cccc(C)c1)c1ccccc1 | 0.8% (inactive)
46 | COc1ccc(-c2c(C)[nH]n3c(=O)c4c(nc23)CCCC4)cc1 | 73% (active)
47 | CC(C)OC(=O)c1nonc1N(C(=O)c1ccccc1)C(=O)c1ccccc1 | -0.6% (inactive)
48 | O=C(C1=C(O)C(=O)N(CCCn2ccnc2)C1c1cccc(Br)c1)c1ccco1 (stereo not drawn) | 0.3% (inactive)
49 | COc1ccc2c(=O)c(-c3ccccc3)c(C(F)(F)F)oc2c1C | -2.4% (inactive)
50 | O=C(C1=C(O)C(=O)N(CC2CCCO2)C1c1cccs1)c1ccco1 (stereo not drawn) | -9.5% (inactive)
51 | Cc1sc2c(c1C)c(=O)n(Cc1ccccc1)c(=O)n2Cc1ccccc1F | 38.5% (active)
52 | CCCC(=O)N(Cc1ccco1)S(=O)(=O)c1cccc2cccnc12 | 97.6% (active)
53 | O=C(O)CCCN1C(=O)C(=O)/C(=C(/O)c2ccccc2)C1/C=C/c1ccccc1 (stereo not drawn) | 44.6% (active)
54 | CCc1ccc(C(=O)CSc2nc3nc(C)cc(C)c3c(=O)[nH]2)cc1 | 5.9% (inactive)
55 | COCCCN1C(=O)C(=O)/C(=C(/O)c2ccccc2)C1c1ccc(Cl)cc1 (stereo not drawn) | 0.5% (inactive)
56 | CCOC(=O)c1c(NC(=O)c2cccc(F)c2)sc2c1CCCC2 | -4% (inactive)
57 | O=C(C1=C(O)C(=O)N(CCCN2CCOCC2)C1c1cccnc1)c1ccco1 (stereo not drawn) | -9.2% (inactive)
58 | O=C(c1cccs1)N1c2ncnn2C2(CCCCC2)[C@@H]2CCCC[C@@H]21 | 0.9% (inactive)
